Rab2A wt mod – changes GTP binding to wildtype dog Rab2A, up or down | GTP binding activity, % at 10 µM | actives 0.19% (n = 190,000) | GST-Rab2 wt beads, Bodipy-GTP binding, flow cytometry | P61105 | AID 760;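 active = GTP binding activity at least 20 points away from 100%, either lowered or raised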
Rac1 act GTP bind – human Rac1 activated mutant GTP binding change | P63000 | GST-Rac1 activated beads, fluorescent GTP binding, flow cytometry; actives lie on both sides; 100% means binding = to untreated wells | percent activity (GTP binding), % at 10 µM | actives 0.11% (n = 190,000) | AID 764;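 active = GTP binding at least 20 percentage points away from the 100% baseline, in either direction, so actives lie on both sides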
Rac1 wt GTP bind – modulators of human Rac1 wildtype GTP binding | GST-Rac1 beads, fluorescent GTP binding, flow cytometry; actives lie on both sides; 0 = cold GTP competed, 100 = untreated | AID 757 | P63000 | actives 0.27% (n = 190,000) | GTP binding activity (% of control), % at 10 µM;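 active = GTP binding activity at least 20 points away from the 100% control level, either lower or higher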
HRas wt GTP – human HRas wildtype GTP binding, change in either direction. P01112. GST-Ras wt beads, Bodipy-FL-GTP binding, flow cytometry; actives lie on both sides. GTP binding activity, % at 10 µM. actives 0.14% (n = 190,000). AID 759;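 active = GTP binding activity at least 20% away from the 100% baseline, either lowered as inhibitor or raised as activator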
Target sequence (P01112 whole entry, looked up): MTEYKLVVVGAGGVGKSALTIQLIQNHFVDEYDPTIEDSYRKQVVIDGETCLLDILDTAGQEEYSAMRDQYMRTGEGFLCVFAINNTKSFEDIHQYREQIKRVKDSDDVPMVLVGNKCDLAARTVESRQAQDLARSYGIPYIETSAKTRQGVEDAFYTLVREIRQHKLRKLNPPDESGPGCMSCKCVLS
Cdc42 wt – modulators (inhibitors or activators) of GTP binding to human Cdc42 wildtype. P60953. AID 761. actives 0.2% (n = 190,000). percent activity (GTP binding), % at 10 µM. GST-Cdc42 beads, Bodipy-GTP binding, flow cytometry; actives lie on both sides;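 active = percent activity GTP binding at least 20 points away from the 100% baseline, either down as inhibitor or up as activator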;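 note: median bead fluorescence of bound Bodipy-FL-GTP at 100 nM; below 100% means less GTP binding so inhibitor and above means activator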
Target sequence (P60953 whole entry, looked up): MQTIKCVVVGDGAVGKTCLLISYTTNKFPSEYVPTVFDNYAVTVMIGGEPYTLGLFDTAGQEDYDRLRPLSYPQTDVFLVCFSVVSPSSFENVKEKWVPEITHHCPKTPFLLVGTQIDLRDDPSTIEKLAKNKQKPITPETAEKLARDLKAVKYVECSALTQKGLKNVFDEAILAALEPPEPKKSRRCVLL
Rab7 wt modul – alters GTP binding to wildtype dog Rab7. GTP binding activity (percent of control), % at 10 µM. GST-Rab7 beads, fluorescent GTP binding, flow cytometry; actives lie on both sides; untreated = 100%, excess cold GTP = 0%. actives 0.055% (n = 190,000);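 active = fluorescent GTP binding to Rab7 beads changed by at least 20 points from the 100% baseline, either direction, mostly lower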;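 note: median green fluorescence of bound Bodipy-FL-GTP per Rab7 bead population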
Hits are given with their value; . = inactive; [ ] = another dose, or the depositor's remark. This is a sample that favours compounds with a hit; in the whole collection about 0.38% have one here.

SMILES	Rab2A wt mod	Rac1 act GTP bind	Rac1 wt GTP bind	HRas wt GTP	Cdc42 wt	Rab7 wt modul
COc1ccc(CCn2c(C(C)C)nc3c(c(=O)c4ccccc4n3C)c2=O)cc1	77.0	.	.	.	.	.
CCOC(=O)c1cc(C(=O)OCC)c(=O)[nH]c1C	.	.	.	.	.	.
N#CCCN(/N=C/c1cccnc1)C1=NS(=O)(=O)c2ccccc21	.	.	.	.	.	.
COc1cc(SC#N)ccc1N=Cc1c(C)[nH]n(-c2ccc(Cl)cc2)c1=O	.	.	.	.	.	.
O=C(C#Cc1ccccc1)c1ccc([N+](=O)[O-])cc1	.	77	.	.	.	.
COc1cc2c(cc1OC)-c1cc(N3CCCCCC3)nc(=O)n1CC2	.	.	.	.	.	.
O=C(N1CCOCC1)C12CC3CC(C1)CC(n1cnc(Cl)n1)(C3)C2	.	.	.	.	.	.
Cc1sc2ncnc(N/N=C/c3ccc(O)cc3)c2c1C	77	.	.	.	.	.
O=C(CSc1ccc2nnc(-c3ccccn3)n2n1)Nc1nccs1	62	73	54	68	65	.
NS(=O)(=O)c1ccc(CCN2C(=O)/C(=C\c3ccc(Cl)cc3)SC2=S)cc1	.	.	77	.	.	.
Cc1cc(=O)[nH]c2c(N=Nc3ccc(O)cc3)c(N)nn12	64	79	56	63	60	.
COc1cc(C(=O)Nc2cccc3ncccc23)cc(OC)c1OC	.	.	.	.	.	.
Cc1ccc2nc(CSc3nc(C)cc(C)c3C#N)[nH]c2c1	.	.	122[activator]	.	.	.
NC1=NC(=O)/C(=C/c2cn(CCC(=O)O)nc2-c2ccc(Cl)cc2)S1	.	.	77	.	.	.
Cc1nc(NCc2ccccn2)c2ccccc2n1	.	.	.	.	.	.
COc1cc(/C=N/Nc2ccc(F)cc2F)cc(OC)c1OC	.	.	.	.	.	.
Cc1ccc(NCc2nnc(SCCN3CCCCC3)n2CC2CCCO2)c(C)c1 (stereo not drawn)	.	.	.	.	.	.
CCOC(=O)Cn1c(=O)c2c(nc3n2CCN3Cc2ccccc2)n(C)c1=O	.	.	.	.	.	.
Cn1c(=O)c2cc(S(=O)(=O)NCCC(=O)NCc3ccccc3Cl)ccc2n(C)c1=O	64.0	.	.	68.0	68.0	.
CC(C)NC(=O)C12CC3CC(C1)CC(n1cnc(Cl)n1)(C3)C2	.	.	121[activator]	.	.	.
Cn1c(Cn2c(=O)sc3ccccc32)nnc1SCC(=O)N1CCCC1	.	.	.	.	.	.
CCOc1ccc(NC(C)C(=O)N/N=C/c2ccc([N+](=O)[O-])cc2)cc1 (stereo not drawn)	.	.	.	.	.	.
O=C(Nc1cccc2ccccc12)c1cnccn1	67	77	.	71	73	75
COc1ccc(CCn2c(C)nc3c(c(=O)c4ccccc4n3C)c2=O)cc1	.	.	.	.	.	.
O=C(O)c1cc(N2N=C(C(F)(F)F)/C(=C/C=C/c3ccco3)C2=O)ccc1Cl	.	76.0	.	.	79.0	.
SMILES	Rab2A wt mod	Rac1 act GTP bind	Rac1 wt GTP bind	HRas wt GTP	Cdc42 wt	Rab7 wt modul
COc1ccc(CCNC(=O)NC2CCCCC2)cc1OC	.	.	.	.	.	.
Cc1ccc(C(=O)Nc2ccnc(-c3cccnc3)n2)cc1	.	.	.	.	.	.
CN(C)S(=O)(=O)c1ccc(C(=O)NNc2nc(-c3ccccc3)c3cc(Br)ccc3n2)cc1	.	.	78	.	.	.
CC(=O)NNc1nc(-c2ccccc2)c2cc(Br)ccc2n1	.	.	.	.	.	.
O=C(Nc1cnn(C23CC4CC(CC(C4)C2)C3)c1)c1cnn2cccnc12	121[activator]	.	138[activator]	123[activator]	129[activator]	.
Cc1cc(C)n2ncc(C(=O)O)c2n1	.	.	.	.	78	.
O=C(Nc1cccc(-c2nnc(-c3ccco3)o2)c1)c1ccccc1	.	.	76	.	.	.
CCOC(=O)CSc1ccc2nnc(-c3cccs3)n2n1	.	.	.	.	.	.
CCCCCCC1CCC(c2nc(-c3ccncc3)no2)CC1 (stereo not drawn)	.	.	.	.	.	.
O=C(CSc1nccn1Cc1ccccc1)Nc1nccs1	.	.	.	.	.	.
N=c1oc2ccc3ccccc3c2cc1-c1nc(-c2ccccc2)cs1	79	.	79	.	.	.
COc1ccc(C(=O)N/C(=C\c2cccc([N+](=O)[O-])c2)C(=O)Nc2cccc(C(=O)O)c2)cc1	60	.	64	69	62	.
O=C(C1CC1)N1CCc2cc(Br)cc(S(=O)(=O)NCCCN3CCCC3)c21	.	.	.	.	.	.
COc1ccc(-c2c3c(nc4sc(C(=O)Nc5cc(C)on5)c(N)c24)CCC3)cc1	.	.	.	.	.	.
Cn1nc([N+](=O)[O-])c(C(C#N)c2ccccn2)c(Cl)c1=O (stereo not drawn)	.	61	.	.	79	.
Cn1c(=O)n(Cc2ccc(F)cc2)c(=O)c2c1nc1n2CCN1Cc1ccco1	77	.	75	.	.	.
CCOC(=O)CN=C(NS(=O)(=O)c1ccc(Cl)cc1)c1ccccc1	.	.	.	.	.	.
O=c1[nH]c2ccccc2c2nc3ccccn3c12	.	.	.	.	.	.
O=S(=O)(Nc1cccc(-c2cn3cccnc3n2)c1)c1ccc(-c2ccccc2)cc1	.	.	.	.	.	.
O=S(=O)(Nc1cccc(-c2cn3cccnc3n2)c1)c1ccccc1	74.0	.	70.0	75.0	.	.
C=CCSc1nc(N)c(C#N)c(-c2ccc(C)cc2)c1C#N	.	.	78	.	78	.
CCOc1cc(/C=N/NC(=O)C(C)Sc2ccccc2)ccc1O (stereo not drawn)	.	.	78.0	.	.	.
COc1ccc(CCNC(=O)C(=O)Nc2nccs2)cc1OC	.	.	.	.	.	.
O=C(NCCNC(=O)c1cc(OCC(F)(F)F)ccc1OCC(F)(F)F)Nc1ccc(Cl)cc1	.	.	.	.	.	.
NC(=S)N=Nc1c(O)[nH]c2c(Br)cc(Br)cc12	74.0	.	71.0	75.0	75.0	.

High-throughput results from PubChem.
